# Test results reported in PubChem BioAssay (NCI).
# “And” between values parts separate entries of the source, which are not always exact repeats. Equal values may be shown once. This is part of a sample that, as a whole, favours compounds with a hit. Of some 79,000 tested, about 15% had one in any assay. The source made the active and inactive calls. No stated cut-off is given here; in the data, active means growth inhibition above about 70%; inactive means the rest.
# Test: NCI Yeast Anticancer Drug Screen. Data for the mec2-1 strain (AID 157)
# Settings: S. cerevisiae mec2-1 strain, at 50.0 µM, active compounds read high
# How it was run: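 mec2-1 yeast strain, carrying an alteration in DNA damage repair or cell cycle control, was exposed to compounds; growth inhibition was measured relative to vehicle-treated controls.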
row,SMILES,growth inhibition
1,N#C[C@H](OC1OC(COC2OC(CO)C(O)C(O)C2O)C(O)C(O)C1O)c1ccccc1 (some centres not stated),-34.6% (inactive)
2,CCCCCCN1C(C)C1C(C)C (configuration not stated),12.2% (inactive)
3,CCCCCOP(=O)(OCCCCC)C(=O)Nc1ccc([N+](=O)[O-])cc1,4.85% (inactive)
4,Cc1nnc2cc3ccccc3cn12,9.45% (inactive)
5,C[N+](C)(C)CC1CCC(C[N+](C)(C)C)C1=NO (configuration not stated),11.1% (inactive)
6,C[C@H]1CC(=O)C[C@@H]2CC[C@@H]3[C@H](CC[C@]4(C)C(OC(=O)c5cccc6c(=O)c7ccccc7[nH]c56)CC[C@@H]34)[C@]21C (some centres not stated),22% (inactive)
7,C=C(C)C1(CC)C(=O)NC(=O)N(C)C1=O (configuration not stated),7.5% (inactive) and 9.4% (inactive)
8,O=c1oc2ccccc2c(O)c1C(c1cnc2ccccc2c1)c1c(O)c2ccccc2oc1=O,40.2% (inactive)
9,CNC(C)(C)Cc1ccc(Cl)cc1,10.8% (inactive)
10,O=P(OCCCCl)(OCCCCl)C(Cl)(Cl)Cl,-5.65% (inactive)
11,OC1(CN2CCCCC2)N=C(c2ccccc2)c2ccsc2-n2cccc21 (configuration not stated),-22.6% (inactive)
12,O=c1[nH]c2ccccc2c(=O)n1-c1ccccc1,-4.45% (inactive)
13,CCCCCCCCCCCOP(=O)(OCC)OCC,99.8% (active)
14,Cc1ccc(NC(=O)C(Cl)(Cl)Cl)cc1Cl,20.6% (inactive)
15,NC(Cc1ccc(Cl)cc1)P(=O)(O)O (configuration not stated),-4.35% (inactive)
16,c1ccc(-c2sc3cccc[n+]3c2-c2ccccc2)cc1,0.6% (inactive)
17,CC(=O)Oc1ccc([As](=O)(O)O)cc1,-7.75% (inactive)
18,CO[C](=[W])c1ccccc1.[C-]#[O+].[C-]#[O+].[C-]#[O+].[C-]#[O+].[C-]#[O+],-0.6% (inactive)
19,CC(C)c1cccc(OC(=O)N(C)C=O)c1,12.7% (inactive)
20,Cc1cnc2ncn(Cc3c[nH]c(=O)[nH]c3=O)c(=O)c2c1,5.55% (inactive)
21,CCCCC(Br)C(=O)OCC (configuration not stated),6.55% (inactive)

# Test: NCI Yeast Anticancer Drug Screen. Data for the sgs1 mgt1 strain (AID 161);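 further: 0% = growth of cultures given vehicle only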
# Settings: S. cerevisiae sgs1 mgt1 strain, at 50.0 µM, active compounds read high
# How it was run: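 Yeast cells carrying a defined DNA-repair defect were exposed to test compounds. Growth inhibition was measured relative to vehicle-treated controls.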
row,SMILES,growth inhibition
1,NC(=O)/C=C/C(=O)O,10.5% (inactive)
2,O=C(O)c1cc(I)cc(I)c1I,-34.5% (inactive)
3,CC(C)(C)NC(=O)C(Cl)Cl,-5.85% (inactive)
4,O.O.O=Cc1ccccc1O.O=Cc1ccccc1O.[Co],97.8% (active)
5,CC(Cc1ccc(O)cc1)NCC(O)c1ccc(O)c(O)c1 (configuration not stated),3.4% (inactive)
6,CC1([N+](=O)[O-])COP(=O)(NCC2CCCO2)OC1 (configuration not stated),-2.9% (inactive)
7,O=[As](O)(O)c1cc(F)ccc1F,-11.4% (inactive)
8,O=C(O)COc1ccc(Cl)cc1Cl (tested in a mixture with another compound),14.7% (inactive)
9,NC(CSC(c1ccccc1)c1ccccc1)C(=O)O (configuration not stated),3.35% (inactive)
10,Cc1cccc(C)c1[S][Pb][S]c1c(C)cccc1C,-7.9% (inactive)
11,O=C(CF)NCCCl,-1.65% (inactive)
12,O=C(Nc1ccc(Cl)cc1C(=O)c1ccccc1)c1ccc(Cl)cc1,4.25% (inactive)
13,CN1CN(c2ccccc2)C2(CCN(CC(C)(c3ccc(F)cc3)C3OCCCO3)CC2)C1=O (configuration not stated),-21.9% (inactive)
14,CCOC(CNC(=O)c1ccc(S(=O)(=O)F)cc1)OCC,22.1% (inactive)
15,CCN(CC)CC(=O)c1ccccc1,-21.2% (inactive)
16,CCC[CH2][Sn]([CH2]CCC)([CH2]CCC)[CH2]CC(=O)OC,99.5% (active)
17,CCC(=O)C1(c2ccccc2)CCN(C)CC1,12.8% (inactive)
18,Cc1nnnn1C,-18.9% (inactive)
19,O=[As](O)(O)c1cc(N=Nc2ccc(-c3ccc(N=Nc4cc([As](=O)(O)O)c(O)cc4O)cc3)cc2)c(O)cc1O,33.2% (inactive)
20,N#C[C@H](OC1OC(COC2OC(CO)C(O)C(O)C2O)C(O)C(O)C1O)c1ccccc1 (some centres not stated),-20.6% (inactive)
21,CCCCCCN1C(C)C1C(C)C (configuration not stated),2.25% (inactive)
22,CCCCCOP(=O)(OCCCCC)C(=O)Nc1ccc([N+](=O)[O-])cc1,-5.25% (inactive)
23,Cc1nnc2cc3ccccc3cn12,26.4% (inactive)
24,C[N+](C)(C)CC1CCC(C[N+](C)(C)C)C1=NO (configuration not stated),4.2% (inactive)
25,C[C@H]1CC(=O)C[C@@H]2CC[C@@H]3[C@H](CC[C@]4(C)C(OC(=O)c5cccc6c(=O)c7ccccc7[nH]c56)CC[C@@H]34)[C@]21C (some centres not stated),45.6% (inactive)
26,C=C(C)C1(CC)C(=O)NC(=O)N(C)C1=O (configuration not stated),-1.25% (inactive) and -7.5% (inactive)
